# Test results taken from the supplement of paper PMC8728848.
# About 410 targets per protein were measured; listed, in parts, are those with the strongest signals and a random draw of the rest.
# How the values were obtained:
# Assay in all cases: glycan array binding signal (z-score within array); higher = stronger binding
# Settings in all cases: glycan notation: IUPAC condensed, linker removed
# [1] = biological target: Fuc(a1-2)Gal(b1-3)[Fuc(a1-4)]GlcNAc(b1-2)Man(a1-3)[Fuc(a1-2)Gal(b1-3)[Fuc(a1-4)]GlcNAc(b1-2)Man(a1-3)]Man(b1-4)GlcNAc(b1-4)GlcNAc
# Procedure, shortened: (§1)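 The Consortium for Functional Glycomics database supplied 3228 glycan arrays, of which those lacking an available protein sequence were dropped. The binding signal, a within-array Z-score, was averaged across arrays of the same protein sequence and across linkers. Negative scores can be read as non-binding.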
# [2] = biological target: Fuc(a1-2)Gal(b1-4)Fuc(a1-3)]GlcNAc(b1-2)Man(a1-3)[Fuc(a1-2)Gal(b1-4)[Fuc(a1-3)]GlcNAc(b1-2)Man(a1-6)]Man(b1-4)GlcNAc(b1-4)GlcNAc
# Procedure, shortened: as §1
# Fuc(a1-2)Gal(b1-4)GlcNAc = biological target: Fuc(a1-2)Gal(b1-4)GlcNAc
# Procedure, shortened: as §1
# [3] = biological target: Fuc(a1-2)Gal(b1-4)[Fuc(a1-3)]GlcNAc(b1-2)[Fuc(a1-2)Gal(b1-4)[Fuc(a1-3)]GlcNAc(b1-4)]Man(a1-3)[Fuc(a1-2)Gal(b1-4)[Fuc(a1-3)]GlcNAc(b1-2)Man(a1-6)]Man(b1-4)GlcNAc(b1-4)GlcNAc
# Procedure, shortened: as §1
# [4] = biological target: Fuc(a1-2)Gal(b1-4)[Fuc(a1-3)]GlcNAc(b1-3)Gal(b1-4)[Fuc(a1-3)]GlcNAc(b1-3)Gal(b1-4)[Fuc(a1-3)]GlcNAc
# Procedure, shortened: as §1
# [5] = biological target: Fuc(a1-2)Gal6S(b1-4)Glc6S
# Procedure, shortened: as §1
# [6] = biological target: Fuc(a1-2)[GalNAc(a1-3)]Gal
# Procedure, shortened: as §1
# [7] = biological target: Fuc(a1-2)[GalNAc(a1-3)]Gal(b1-3)GalNAc(a1-3)[Fuc(a1-2)]Gal(b1-4)GlcNAc
# Procedure, shortened: as §1
# [8] = biological target: Gal(a1-3)Gal(b1-4)GlcNAc(b1-2)Man
# Procedure, shortened: as §1
# [9] = biological target: Gal(a1-3)Gal(b1-4)[Fuc(a1-3)]GlcNAc(b1-2)Man(a1-3)[Gal(a1-3)Gal(b1-4)[Fuc(a1-3)]GlcNAc(b1-2)Man(a1-6)]Man(b1-4)GlcNAc(b1-4)GlcNAc
# Procedure, shortened: as §1
# Gal(a1-4)Gal(b1-4)Glc = biological target: Gal(a1-4)Gal(b1-4)Glc
# Procedure, shortened: as §1
# [10] = biological target: Gal(b1-3)GlcNAc(a1-6)Gal(b1-4)GlcNAc
# Procedure, shortened: as §1
# [11] = biological target: Gal(b1-3)GlcNAc(b1-3)Gal(b1-4)GlcNAc(b1-2)Man(a1-3)[Gal(b1-3)GlcNAc(b1-3)Gal(b1-4)GlcNAc(b1-2)Man(a1-6)]Man(b1-4)GlcNAc(b1-4)GlcNAc
# Procedure, shortened: as §1
# [12] = biological target: Gal(b1-4)GlcNAc(b1-2)Man(a1-6)[Man(a1-3)]Man(b1-4)GlcNAc(b1-4)GlcNAc
# Procedure, shortened: as §1
# [13] = biological target: Gal(b1-4)GlcNAc(b1-3)Gal(b1-4)GlcNAc(b1-2)Man(a1-3)[Gal(b1-4)GlcNAc(b1-3)Gal(b1-4)GlcNAc(b1-2)Man(a1-6)]Man(b1-4)GlcNAc(b1-4)GlcNAc
# Procedure, shortened: as §1
# [14] = biological target: Gal(b1-4)GlcNAc(b1-3)Gal(b1-4)GlcNAc(b1-2)[Gal(b1-4)GlcNAc(b1-3)Gal(b1-4)GlcNAc(b1-6)]Man(a1-6)[Gal(b1-4)GlcNAc(b1-3)Gal(b1-4)GlcNAc(b1-2)Man(a1-3)]Man(b1-4)GlcNAc(b1-4)GlcNAc
# Procedure, shortened: as §1
# [15] = biological target: Gal(b1-4)GlcNAc(b1-3)Gal(b1-4)GlcNAc(b1-2)[Gal(b1-4)GlcNAc(b1-3)Gal(b1-4)GlcNAc(b1-6)]Man(a1-6)[Gal(b1-4)GlcNAc(b1-3)Gal(b1-4)GlcNAc(b1-2)Man(a1-3)]Man(b1-4)GlcNAc(b1-4)[Fuc(a1-6)]GlcNAc
# Procedure, shortened: as §1
# [16] = biological target: Gal(b1-4)GlcNAc(b1-3)Gal(b1-4)GlcNAc(b1-3)Gal(b1-4)GlcNAc
# Procedure, shortened: as §1
# [17] = biological target: Gal(b1-4)GlcNAc(b1-3)Gal(b1-4)GlcNAc(b1-3)Gal(b1-4)GlcNAc(b1-2)Man(a1-3)[Gal(b1-4)GlcNAc(b1-3)Gal(b1-4)GlcNAc(b1-3)Gal(b1-4)GlcNAc(b1-2)Man(a1-6)]Man(b1-4)GlcNAc(b1-4)GlcNAc
# Procedure, shortened: as §1
# [18] = biological target: Gal(b1-4)GlcNAc(b1-3)Gal(b1-4)GlcNAc(b1-3)Gal(b1-4)GlcNAc(b1-3)Gal(b1-4)GlcNAc(b1-3)Gal(b1-4)GlcNAc(b1-2)Man(a1-3)[Gal(b1-4)GlcNAc(b1-3)Gal(b1-4)GlcNAc(b1-3)Gal(b1-4)GlcNAc(b1-3)Gal(b1-4)GlcNAc(b1-3)Gal(b1-4)GlcNAc(b1-2)Man(a1-6)]Man(b1-4)GlcNAc(b1-4)[Fuc(a1-6)]GlcNAc
# Procedure, shortened: as §1
# [19] = biological target: Gal(b1-4)GlcNAc(b1-3)Gal(b1-4)GlcNAc(b1-3)GalNAc
# Procedure, shortened: as §1
# [20] = biological target: Gal(b1-4)GlcNAc(b1-3)[Fuc(a1-3)GlcNAc(b1-6)]Gal(b1-4)Glc
# Procedure, shortened: as §1
# Gal(b1-6)Gal = biological target: Gal(b1-6)Gal
# Procedure, shortened: as §1
# [21] = biological target: Gal3S(b1-4)[Fuc(a1-3)]Glc6S
# Procedure, shortened: as §1
# Gal6S(b1-3)GlcNAc = biological target: Gal6S(b1-3)GlcNAc
# Procedure, shortened: as §1
binder,measurement,setting,value
"Erv46-EDTA (Saccharomyces cerevisiae), P39727 (protein) MKFLVNVALVFMVVYISYIYAAAPEHHHHHHDYDIPTTENLYFQGAMDSVVTRPQLVVDRDRHAKLELNMDVTFPSMPCDLVNLDIMDDSGEMQLDILDAGFTMSRLNSEGRPVGDATELHVGGNGDGTAPVNNDPNYCGPCYGAKDQSQNENLAQEEKVCCQDCDAVRSAYLEAGWAFFDGKNIEQCEREGYVSKINEHLNEGCRIKGSAQINRIQGNLHFAPGKPYQNAYGHFHDTSLYDKTSNLNFNHIINHLSFGKPIQSHSKLLGNDKRHGGAVVATSPLDGRQVFPDRNTHFHQFSYFAKIVPTRYEYLDNVVIETAQFSATFHSRPLAGGRDKDHPNTLHVRGGIPGMFVFFEMSPLKVINKEQ",glycan array binding signal (z-score),[1],0.467
same,glycan array binding signal (z-score),[2],3.11
same,glycan array binding signal (z-score),Fuc(a1-2)Gal(b1-4)GlcNAc,-0.508
same,glycan array binding signal (z-score),[3],2.34
same,glycan array binding signal (z-score),[4],-0.775
same,glycan array binding signal (z-score),[5],0.075
same,glycan array binding signal (z-score),[6],-0.619
same,glycan array binding signal (z-score),[7],-0.454
same,glycan array binding signal (z-score),[8],0.805
same,glycan array binding signal (z-score),[9],2.74
same,glycan array binding signal (z-score),Gal(a1-4)Gal(b1-4)Glc,0.54
same,glycan array binding signal (z-score),[10],-0.279
same,glycan array binding signal (z-score),[11],0.126
same,glycan array binding signal (z-score),[12],-0.001
same,glycan array binding signal (z-score),[13],4.93
same,glycan array binding signal (z-score),[14],2.71
same,glycan array binding signal (z-score),[15],2.65
same,glycan array binding signal (z-score),[16],0.66
same,glycan array binding signal (z-score),[17],3.36
same,glycan array binding signal (z-score),[18],1.81
same,glycan array binding signal (z-score),[19],2.4
same,glycan array binding signal (z-score),[20],-0.11
same,glycan array binding signal (z-score),Gal(b1-6)Gal,-0.241
same,glycan array binding signal (z-score),[21],0.233
same,glycan array binding signal (z-score),Gal6S(b1-3)GlcNAc,-0.805
